Results published in the supplement of paper PMC6555819.

Each sequence was assayed on VDR:RXRa (NR concentration 270 nM, RXRa partner concentration 90 nM) (assay: PBM binding z-score (relative to random genomic background probes); higher = stronger binding; sequences stand for … in GC…GCGATTGACAGCGTAGAATGAAGG).
Description: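 Protein-binding microarray (Agilent 4x180K custom design, double-stranded 60-nt probes: 5' GC cap, 34-nt variable region, 24-nt constant primer region; full probe sequence given). Purified or IVT nuclear receptor:RXRα heterodimers (3:1 NR:RXRα, mostly 270:90 nM) or homodimers were incubated for 1 h in PBS with 2% milk and no ligand, then detected with Alexa488 antibodies. Fluorescence from o1-orientation probes (~5 replicates averaged) was converted to z-scores against 500 random hg19 background probes. Variable regions are seed direct-repeat (DR0–DR5) sites, all their single-nucleotide variants and half-site ablations.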

Row | Sequence | PBM binding z-score
1 | TCTGGGAGGACACGAAAGGTCAGAGCTCGACATC | 3.35
2 | CCGAGTAGGTTATGGGGCATTCGGGCAACGGTGA | -0.16
3 | CCTAGCAGGCCAATCTGGGTCACACAAGGCTTGA | 1.09
4 | CGTCCAAGGTCGGCAGGTCAGTGAAAGCGACGTG | 1.28
5 | CCGAGTAGGTTATGGCGCATTCAGGCAACGGTGA | -0.266
6 | TCTATTAGTTGATTAGGGCAACCTAAACAGCGGA | 0.744
7 | CGTTAAAGTTCAACTAAGGTAACGTAAAGCACGC | 4.58
8 | CAGACTGGGGCATAAGGTTACCATAAGCCAGCCC | 0.497
9 | AGAATGAGGTTATACGTACATCAGGGAAGAAAGT | 1.67
10 | CCTACTGGGCCGCGAAAGGTCATTGATTCAGTGA | 3.74
11 | GGAACGAGGGCAAAGTGGATAGCATCTGTCGACG | 1.08
12 | CGTCCAAGGTAAGCAGGTCAGTGAAAGCGACGTG | 0.00518
13 | AGAATGAGGTTACCAAAGATCAGGGCAACGCTTG | 1.69
14 | ATATGTAGGTTAGCTGGGGTCAATCAGACTAGGC | 5.46
15 | TTACCAAGGTGAGCTGAGGTCGTTGACCCAACTC | 3.96
16 | CCTACTGGGCCCTTCAGAGGTCATTGATCATATG | 3.41
17 | TCATATAGGTAAAGGTGAAAGTCGAACGATATGA | 0.971
18 | CCGACTGGGGCAAGGTTAACATAACGCACAGCCA | 0.295
19 | AGAATGAGTTTATTAAGATCAGGGAATTGCGGTC | 2.08
20 | TCTAGTTGGTCACGGAAGTCACACACGACGGGTA | 0.891

Row | Sequence | PBM binding z-score
21 | AGAACGAGGGGAATGAGTTGATAGCACGGGTGGC | 2.09
22 | GCTAGCAGGCCATTTGGGTCACTCGATGACGGGC | 0.762
23 | GCTGCTAGGTCAGGTTGTTCAGCTAACGGGTACG | 0.65
24 | AATACAGGGTCACTAGGCCAGGGTAGGTACGAAT | 4
25 | AATACAGGGTCACTAGGCCAGATTAGGTACGAAT | 4.21
26 | TCGCGGAGGACACGAAAGGTCAGAGCTCGACATC | 3.13
27 | CCGACTGGGGCCGAAAGGTTACCATACCATCCGG | 0.789
28 | TCTTGTAGATGAATAGAGGTTAAGAAAGTGCGCT | 1.94
29 | TAGCCTAGGTCAGATCGCGCCAGTATACGCTATA | 0.314
30 | TCTAGTTGGTCACGGTGGTCACACACGACGGGTA | 0.961
31 | TCGAGTAGGTTCGGGGCATTCAGAATGGCGTCGA | 0.124
32 | ACAGACAGGTGAGTGAAGGTAATTCAGCTGGACG | -0.394
33 | CGTCAAAGTTCAACTAAGGAAACGTAAAGCACGC | 4.16
34 | TCTAGTAGTTGAAGGGCAACCGACGAGTCCGTTT | 0.266
35 | AGTCAAAGTCCAGGACGAGGTAACGTAAAGCACG | -0.202
36 | CGTCAAAGTTCAAAGTAACGTAACAGAAAGCAGC | 4.09
37 | TAGCCTAGGTCATGGCCCAGTATACCACGCGAAC | 2.25
38 | ATCGAAAGGTCGACGAGGTGTGTATACACCGTTT | 3.81
39 | CAACCTAGGTCAAAGGTCAAAGTCGAGCCAACCA | 7.01
40 | AGTCAATGTTCACTAGGTAACGTAAGATTCAGCT | -0.0351
